Laboratory results: PubChem BioAssay AID1766 (National Center for Advancing Translational Sciences (NCATS), 2009)
Out of some 290,000 compounds screened, fewer than 10 were called active. Another 3% or so got no clear call; they are omitted. Calls follow the shape of the dose curve; as a rule, active = well fitted curve in the direction sought with a large enough effect in the polarisation (not every such curve was filed as active); inconclusive = small, poorly fitted or top-dose-only effect, or effect the other way, or a change in a side signal; inactive = no such curve, though single readings can be large or run the other way; the % refers to the polarisation. Not all results are given here.

test: qHTS Assay for Inhibitors Targeting the Menin-MLL Interaction in MLL Related Leukemias: Competition With Fluorescein Labeled MLL-derived Peptide; conditions: Fluorescence polarization, fluorescein-MLL peptide displacement from menin; series mostly up to 61.4 µM; also: % of control where 0% means no effect
Source text: qHTS Assay for Inhibitors Targeting the Menin-MLL Interaction in MLL Related Leukemias NIH Chemical Genomics Center [NCGC] NIH Molecular Libraries Probe Centers Network [MLPCN] MLPCN Grant: MH084875-01A1 Assay Submitter (PI): Jolanta Grembecka, Tomasz Cierpicki, University of Virginia Translocations of the MLL (Mixed Lineage Leukemia) gene are frequently found in human leukemias affecting both children and adults. Fusion of MLL to one of more than 60 genes results in generation of oncogenic proteins upregulating Hox genes, which are vital to blood cell development. Patients harboring fusion of the MLL gene suffer from aggressive leukemias and respond poorly to available therapies. All of the oncogenic fusion proteins have a preserved N-terminal fragment of MLL that has been identified to interact with menin. It has been recently discovered that association with menin is critical to the leukemogenic activity of the MLL fusion oncoproteins. Selective targeting of the menin-MLL interaction could provide an attractive therapeutic approach to develop novel drugs for MLL-related leukemias. Small molecules blocking the menin-MLL interaction should reverse the oncogenic potential of MLL fusion proteins. We have developed and optimized a fluorescence polarization-based assay for the identification of Menin-MLL inhibitors. The assay was run employing two different MLL-derived peptides. The present assay uses a 12 amino acid peptide labeled with fluorescein at its N-terminus. This peptide consists of the menin high affinity binding motif from MLL and is potently bound by menin. Another peptide with a mutated sequence, labeled with Texas Red, was used in parallel as a less stringent screen for inhibitors.
The Menin protein, the MLL-wild type (w.t.) derived peptide (N-terminal 12 amino acids), the MLL-derived peptide labeled with Texas Red and the MLL-w.t. peptide labeled with Fluorescein were kindly supplied by laboratory of Dr. Jolanta Grembecka, University of Virginia. All protein and peptide solutions were stored in single use aliquots at -80C. The Eu3+ Cyrptate-conjugated mouse monoclonal antibody anti-6 Histidine (Eu3+-AB) and the Streptavidin-XL665 conjugate (XL665) were purchased from Cisbio International (Bedford, MA). All antibody and XL665 conjugate solution stocks were stored in single use aliquots at -20C. The Buffer components for all assays were purchased from Sigma-Aldrich (St. Louis, MO) and Invitrogen (Carlsbad, CA). FP Assay Reagents: 1. FP reaction buffer: 50 mM Tris-HCl pH 7.5, 50 mM NaCl, 1mM DTT. Before use, 0.05% BSA is added. 2. Menin protein, MLL-w.t. labeled with fluorescein, MLL-mutant peptide labeled with texas red. Stored in singe use aliquots at -80C. 3. MLL-w.t. unlabeled peptide as positive control: 10 uM final in FP buffer. FP Assay Procedure: 1. Prepare Menin at 200 nM, MLL-w.t.-fluorescein at 25 nM, and MLL-mutant-texas red at 50 nM mixture in FP buffer. 2. Prepare Menin at 200 nM, MLL-w.t.-fluorescein at 25 nM, MLL-mutant-texas red at 50 nM, and 10 uM MLL-w.t. unlabeled mixture in FP buffer. 3. Prepare MLL-w.t.-fluorescein at 25 nM and MLL-mutant-texas red at 50 nM mixture in FP buffer. 3. Dispense 4 ul per well of reagent in step 1 in columns 2, 4 - 48 in a black 1536 well plate, dispense 4 ul per well of reagents from steps 2 and 3 in columns 1 and 3 respectively. Incubate plate at ambient for 15 minutes. 4. Transfer 23 nl per well of compound to plate and incubate at ambient for 1 hr. 5. Read fluorescence polarization for each label using the PerkinElmer Envision. Envision protocol for fluorescein: FITC FP Dual Enh Mirror, Excitation filter 480, Emission filter (1) P-pol 535, Emission filter (2) S-pol 535 Envision protocol for texas red: FP Dual Enh Mirror, Excitation filter 555, Emission filter (1) P-pol 632, Emission filter (2) S-pol 632

FP activity change, inactive:
CC(C)(C)c1ccc(Cn2nnc3c(=O)[nH]c(C4CCCN(C(=O)c5ccco5)C4)nc32)cc1 (configuration not stated), C/C=C/C=N/NC(=O)c1ccncc1, CCC(=O)Nc1nc(C)c(C(=O)Nc2cccc(Cl)c2)s1, COC(=O)c1ccc(CN2C(=O)NC(c3ccccc3)(c3ccccc3)C2=O)o1, O=C(Nc1nnc(-c2ccccc2F)s1)c1ccccc1F, S=c1[nH]c(-c2cccs2)cn1-c1ccccc1, Cc1ccc(-c2csc(N3CCN(c4cc5c(cc4Cl)nc(-c4ccncc4)n5CCOCCO)CC3)n2)cc1, CCOc1ccc(-n2c(SCC(=O)OC)nc3sc4c(c3c2=O)CCN(C)C4)cc1, COC(=O)c1ccc(Nc2ncnc3sccc23)cc1, Cc1ccc(NC(=O)Nc2cccnc2)cc1, Cc1ccc(N(Cc2ccccc2O)C(=O)c2ccccc2F)cc1, Cc1ccccc1NC(=S)NC(=O)Cc1ccc(Cl)cc1, O=C(NCCCO)c1cc2c([nH]c3ccccc32)c(-c2ccc(F)cc2)n1, Cc1cc(CNC(=O)C2CCC(=O)N(CCc3ccc(Cl)cc3)C2)no1 (configuration not stated), O=C1CCC([N+](=O)[O-])C(c2ccccc2Br)N1 (configuration not stated), CSc1nnc2ccc(-c3ccc(C)cc3)nn12, Cc1ccc(C(=O)c2coc3ccc(O)c(CN(C)C)c23)cc1, CC1(C(=O)NCCc2c[nH]c3ccccc23)C=CC2(CCCCC2)N1C(=O)c1ccccc1 (configuration not stated), Cc1ccc(O)c(NC(=O)c2cc(-c3ccco3)on2)c1, Cc1ccccc1NC(=O)CCOc1ccccc1, Cc1ccc(SCC(CC(C)C)N2CCN(CCc3ccccc3)CCC2=O)cc1 (configuration not stated), NS(=O)(=O)c1ccc(CCNC(=O)c2nc(CS(=O)(=O)c3ccc(Cl)cc3)no2)cc1, O=C1CCN(Cc2ccccc2)CCN1[C@H](CSc1ccccc1)c1ccccc1, CS(=O)(=O)N(CC(=O)N1CCCCCC1)c1cccc(Cl)c1Cl, COc1ccc(NC(=O)N2CCCC2C(=O)NCc2ccccc2Cl)cc1 (configuration not stated), O=C(NCCCN1CCOCC1)C1CCCN(S(=O)(=O)N2CCCCC2)C1 (configuration not stated), Cc1cc(F)ccc1N1CCC(N2CCN(C)C(CCO)C2)CC1 (configuration not stated), Cc1cccc(C(=O)OC(C)CN2CCCC2)c1 (configuration not stated), Cc1cn([C@H]2CC(F)[C@@H](CO)O2)c(=O)[nH]c1=O (some centres not stated), CN1C(=O)CN2CCc3ccccc3C2c2cc(Cl)ccc21 (configuration not stated), C=C1C(=CC=C2CCC[C@@]3(C)[C@@H]2CC[C@H]3[C@H](C)CCCC(C)C)C[C@@H](O)C[C@@H]1O, COc1ccc(NC2CCCN(C(=O)c3ccncc3)C2)cc1 (configuration not stated), COc1cccc(OCc2cc(C(=O)N3CCN(C(=O)c4ccco4)CC3)no2)c1, Cc1ccc(-c2nc(-c3ccncc3)no2)c(C)c1, CN(Cc1ccccc1)C(=O)c1ccc(COc2ccccc2)cc1, COc1cccc(NC(=O)C2C(c3ccccc3)C2(Cl)Cl)c1 (configuration not stated), CN(CCO)c1ccc(/C=N/Nc2nncc3ccccc23)cc1, CC(C)c1ccc(NC(=O)Cn2ncc3ccccc32)cc1, COc1ccc(-c2n[nH]c(C)c2-c2ccccc2OC)c(O)c1, CN(CCc1ccccc1)c1ccc([N+](=O)[O-])cn1, CC(C)(C)OC(=O)NC(Cc1ccccc1)C(=O)NC(CSC1CCCCO1)C(=O)NN (configuration not stated), CN(CC(=O)Nc1ccc(Cl)cc1)C(=O)CNC(=O)c1ccc2ccccc2c1, O=C(CCN1CCCO1)N1CCCC(N2CCN(c3cccc(C(F)(F)F)c3)CC2)C1 (configuration not stated), C/C(=N\NC(=O)c1ccoc1C)c1ccccc1O, CC(=O)Nc1ccc(NC(=O)CC2CCCC2)cc1, COc1cccc2cc(C(N)=O)/c(=N\NC(=O)c3ccccc3)oc12, COc1ccc(OC)c(/C(C)=N\NC(=O)c2cc3cc(Cl)ccc3n2C)c1, CCCC[C@]12Cc3cc(OC)c(OC)cc3C(O1)C1=C(CC3(CCCCC3)OC1=O)O2 0.345% [at 11.7 µM], O=C(COc1ccc(S(=O)(=O)Nc2cccc(C(F)(F)F)c2)cc1)N1CCOCC1, O=C(CSc1nnnn1C1CCCC1)N1CCCCC1, C[C@@H]1CC[C@@]2(OC1)O[C@H]1C[C@H]3[C@@H]4CC=C5C[C@@H](O)[C@H](O)C[C@]5(C)C4CC[C@]3(C)[C@H]1[C@@H]2C (some centres not stated), COc1c(O)c2c(=O)cc(OC)c3c4c(OC)cc(=O)c5c(O)c(OC)c6c(c(c1C[C@@](C)(O)[C@H]6C(C)=O)c23)c54, COCCNc1cc(-c2ccccc2)nc2cc(-c3cccc(F)c3)nn12, COc1ccc(OC)c(NC(=O)CN(C)CCOc2ccc(Br)cc2)c1, CC(C)(c1ccccc1)c1ccc(OCCN2CCCC2)cc1, CCN(CC)c1ccc(/C=N/NC(=O)CNC(=O)c2cccs2)cc1, O=C(Cc1cccs1)NCc1cccc(C(F)(F)F)c1, Cc1cc(S(=O)(=O)NCc2ccccn2)c(Cl)cc1Cl, COc1ccccc1CNS(=O)(=O)c1ccc2c(c1)NC(=O)CS2, COc1ccc(CNS(=O)(=O)c2ccc(NC(=O)N3CCCCC3)cc2)cc1, Oc1ccc(-c2cccc(-c3ccc(O)cc3)c2)cc1, CCCn1c(=O)c(C(=O)Nc2cc(C)ccn2)c(O)c2ccccc21, Cc1cccc(C)c1NC(=O)NC1=CCCN1C, O=C(Nc1ccc(F)cc1)c1ccc(S(=O)(=O)NCc2cccnc2)cc1, CC(C)NC(=O)COCc1cc(-c2ccc3c(c2)OCO3)on1, COc1ccc(/C=N/Nc2nc(-c3ccc(C)cc3)c(C#N)c(=O)[nH]2)cc1, COc1ccc(NCCc2ccccn2)cc1, COc1cc(Cl)ccc1OCc1cc(C(=O)N(C)CCc2c(C)n[nH]c2C)no1, CCCCn1c(-c2cccc(C)c2)nc2cc3[nH]c(=O)c(C(C)C)nc3cc21, CCOc1ccc(N(C(=O)c2snc(C(N)=O)c2N)C(C(=O)NCC2CCCO2)c2c[nH]c3ccccc23)cc1 (configuration not stated), O=C1OC2(CCCCC2)CC2=C1C1O[C@](c3ccsc3)(Cc3ccccc31)O2 6.24% [at 11.7 µM], O=C(c1noc2c1CCCC2)N1CCc2ccccc2C1, O=C(Nc1ccc(Br)cc1F)C1CC(=O)N(C2CCCCC2)C1 (configuration not stated), O=C(Nc1cccc(Br)c1)c1ccc2snnc2c1, CCn1nnnc1SCC(=O)Nc1ccc(N(C)C)cc1, CC(C)CN(CC(C)C)C(=O)CN1c2cccc3cccc(c23)S1(=O)=O, Cc1c(C)n(Cc2ccc(Cl)cc2)c2ccc(C(=O)NCCCN3CCOCC3)cc12, COc1ccc(/C=C/c2noc(-c3ccccc3OC(C)=O)n2)cc1, COc1ccc(C)cc1Nc1n[n+](-c2ccccc2)c(-c2cccc(Cl)c2Cl)s1, CN(Cc1ccccc1)C(=O)C1CCCN(c2ncnc3c2nc2n3CCCCC2)C1 (configuration not stated), C[n+]1cc(-c2ccccc2)oc1-c1ccccc1, CS(=O)(=O)Nc1ccccc1N=C(c1ccccc1)c1ccccc1, O=S1(=O)CCOC[C@H](CC2CCCCC2)N1Cc1ccc(F)cc1, Cc1cc(C)n2nc(CNS(=O)(=O)c3c(F)c(F)c(F)c(F)c3F)nc2n1, Cc1ccc(-c2ncc(Cl)cc2-c2ccc(S(C)(=O)=O)cc2)cn1, CCc1ccccc1NC(=S)Nc1cc(OC)c(NC(=O)C(C)C)cc1OC, CC(=O)Oc1ccc(-c2cccc(C(=O)N3CCCCC3)c2)cc1, O=P(O)(O)OC[C@H](O)CO, CCOCCCNC(=O)C1(O)c2cc(Br)ccc2NC(=O)N1c1ccc(C)c(C)c1 (configuration not stated), COC(=O)C1(C)NC(c2ccc(F)cc2)C2C(=O)N(c3ccccc3)C(=O)C21 (configuration not stated), Cc1cccc(OCCC(=O)Nc2ccccc2C(N)=O)c1, COc1ccc2c(C(=O)c3ccc(C)cc3)n(CCC(N)=O)[n+]([O-])c2c1, Cc1ccc(N2CCN(C(=O)c3cccs3)CC2)c(C)c1, c1ccc(-c2ccc(OCCN3CCOCC3)cc2)cc1, COc1ccc(N(CC(=O)NCCSCc2cccc(Cl)c2)S(C)(=O)=O)cc1, COc1ccc(C(=O)O/N=C(\N)c2ccccn2)cc1[N+](=O)[O-], NS(=O)(=O)c1ccc2nc(NC(=O)C3=COCCO3)sc2c1, COc1ccc(N2CCN(C(=O)c3cccs3)CC2)cc1, CS(=O)(=O)N1CCCC(C(=O)Nc2ccccc2C(F)(F)F)C1 (configuration not stated), O=C(Nc1nnc(C2=COCCO2)o1)c1ccc([N+](=O)[O-])s1, CC1CCN(CC(O)COc2ccc(C(=O)c3ccccc3)cc2)CC1 (configuration not stated), CC(C)(O)c1ccccc1CC[C@H](SCC1(CC(=O)O)CC1)c1cccc(/C=C/c2ccc3ccc(Cl)cc3n2)c1, CCOc1ccc(CN2CCC(n3nccc3NC(=O)C3CC3)CC2)cc1CO, COc1cc(/C=C/C(=O)O)cc(S(=O)(=O)Nc2ccccc2C(=O)NCCc2ccccc2)c1OC, Cc1cc(=O)[nH]c(Nc2cccc(Br)c2)n1, CCCc1cc(C(=O)Nc2ccc(Cl)cn2)cs1, Cc1ccc(S(=O)(=O)NCC2CCC(C(=O)N3CCOCC3)CC2)cc1 (configuration not stated)
